Data taken from PubChem BioAssay (NCI).
The panel holds about 83,000 compounds, 20% with a hit somewhere; the sample as a whole holds those more often.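 The endpoint reported here, percent growth, reads 100 for growth as untreated, 0 for no net growth and -100 for all cells dead.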 The source made the active and inactive calls. The calls were made as follows: active = growth percent below 10; inactive = the rest.

How the values were obtained:
Test in all cases: NCI-60 one-dose screen, 48 h (100 = growth as untreated, 0 = no growth, -100 = all killed)
[1] = system: HCT-15 colon; details: 10 µM unless noted
[2] = system: HT29 colon; details: 10 µM unless noted
[3] = system: SNB-75 CNS; details: 10 µM unless noted
[4] = system: SNB-19 CNS; details: 10 µM unless noted
[5] = system: U251 CNS; details: 10 µM unless noted
[6] = system: PC-3 prostate; details: 10 µM unless noted
[7] = system: SK-MEL-5 melanoma; details: 10 µM unless noted
[8] = system: UACC-62 melanoma; details: 10 µM unless noted
[9] = system: LOX IMVI melanoma; details: 10 µM unless noted
[10] = system: SK-MEL-28 melanoma; details: 10 µM unless noted
[11] = system: SK-MEL-2 melanoma; details: 10 µM unless noted
[12] = system: EKVX NSCLC; details: 10 µM unless noted
[13] = system: SN12C renal; details: 10 µM unless noted
[14] = system: UO-31 renal; details: 10 µM unless noted
[15] = system: TK-10 renal; details: 10 µM unless noted
[16] = system: ACHN renal; details: 10 µM unless noted
[17] = system: CAKI-1 renal; details: 10 µM unless noted
[18] = system: HL-60(TB) leukemia; details: 10 µM unless noted
[19] = system: CCRF-CEM leukemia; details: 10 µM unless noted
[20] = system: A498 renal; details: 10 µM

Measured: growth

COC(=O)[C@@H](C)C[C@H](Cc1ccccc1)NC(=O)c1nc([C@@H](C[C@H](C(C)C)N(C)C(=O)[C@@H](NC(=O)[C@H]2C[C@H](O)CCN2C)C(C)C)OC(C)=O)sc1C(C)C
inactive: [4] 16.5% | [6] 21.5% | [8] 31.3% | [10] 44.8% | [11] 12.4% | [12] 35.2% | [14] 12.5% | [15] 27.5% | [16] 10.8% | [17] 23.8%
active: [1] 2.8% | [2] -15.3% | [3] -9.05% | [5] 7.85% | [7] -24% | [9] 8.19% | [13] 7.67% | [18] -42.3% | [19] 4.78%

CN(C)C1C(=O)C(C(N)=O)=C(O)C2(O)C(=O)C3=C(O)c4c(O)cccc4C(C)(O)C3CC12.[Cl][Sb]([Cl])[Cl] (configuration not stated)
inactive: [1] 26.7% | [2] 38.5% | [3] 40.5% | [4] 36.6% | [5] 10.8% | [6] 15.9% | [7] 15.6% | [8] 26.4% | [9] 25.8% | [10] 47% | [12] 41% | [13] 41.8% | [14] 54.7% | [15] 42.4% | [16] 59% | [17] 12.3% | [18] 31.4% | [19] 17%
active: [11] -7.83%

CC(C)COC(C[N+](=O)[O-])C(Cl)(Cl)Cl (configuration not stated)
inactive: [1] 105% | [2] 106% | [3] 90.4% | [4] 106% | [5] 95.7% | [6] 91% | [7] 112% | [8] 101% | [9] 103% | [10] 99.4% | [11] 115% | [12] 97.2% | [13] 105% | [14] 97.2% | [15] 105% | [16] 107% | [17] 102% | [20] 84.6% | [19] 113%

CC(=O)O[C@H](C[C@H](C(C)C)N(C)C(=O)[C@@H](NC(=O)[C@H]1CCCCN1C)C(C)C)c1nc(C(=O)N[C@@H](Cc2ccccc2)C[C@H](C)C(=O)O)c(CCOCc2ccccc2)s1
active: [1] 6.72% | [2] -4.51% | [3] 0.84% | [7] -40.5% | [11] 2.3% | [13] 9.77% | [18] -29.3% | [19] 9.38%
inactive: [4] 16% | [5] 11.5% | [6] 21.9% | [8] 27.1% | [9] 11.8% | [10] 42% | [12] 49% | [14] 31.8% | [15] 31.3% | [16] 12.3% | [17] 24.4%

CS(=O)(=O)CCN1CC2CCCC(C2)C1
inactive: [1] 99.5% | [2] 96.7% | [3] 94.1% | [4] 99.8% | [5] 101% | [6] 90.1% | [7] 104% | [8] 102% | [9] 104% | [10] 105% | [11] 105% | [12] 102% | [13] 98.2% | [14] 96.9% | [15] 96.4% | [16] 97.7% | [17] 97.1% | [18] 81.4% | [19] 97.2%

O=C(Nc1ccc(O)cc1)C(Cl)(Cl)Cl
inactive: [1] 98.7% | [2] 105% | [3] 98.5% | [4] 102% | [5] 95% | [6] 101% | [7] 100% | [8] 93.8% | [9] 106% | [10] 107% | [11] 99.4% | [12] 98.6% | [13] 95.4% | [14] 93.4% | [15] 106% | [16] 104% | [17] 89.9% | [18] 98.5% | [19] 106%

C[C@]12CC[C@H]3[C@@H](CC[C@]4(O)C[C@@H](O[C@@H]5O[C@H](CO)[C@@H](O[C@@H]6OC[C@@H](O)[C@H](O)[C@H]6O)[C@H](O)[C@H]5O)CC[C@]34C=O)[C@@]1(O)CC[C@@H]2C1=CC(=O)OC1
active: [1] -9.5% | [2] 3.12% | [5] 4.09% | [6] 4.54% | [7] -14.1% | [8] 1.05% | [9] -37.3% | [11] -32.6% | [12] -59.9% | [13] -32.1% | [14] 6.18% | [15] -6.98% | [16] -34.3% | [17] -5.08% | [20] -9.04% | [19] -14.5%
inactive: [3] 28% | [4] 26% | [10] 41.6%

CC(=O)O[C@@H]1CC[C@]2(C)[C@H]3CC[C@]4(C)C(=O)CC[C@H]4[C@@H]3C[C@@H]3SC(N)=N[C@@]32C1
inactive: [1] 35.2% | [2] 10.2% | [3] 73.2% | [4] 54.7% | [5] 37% | [6] 71% | [7] 32.5% | [8] 38.2% | [9] 66.3% | [10] 72.2% | [11] 49.8% | [12] 78.3% | [13] 77.3% | [14] 79.3% | [15] 91.1% | [16] 93.7% | [17] 61.1% | [18] 44.5% | [19] 44.2%

CCN1C(=O)C(=C/C=C/c2ccccc2)C(=O)N(CC)C1=O
active: [19] -14.1%
inactive: [1] 62.6% | [2] 66% | [3] 96.8% | [4] 69.9% | [5] 54.9% | [6] 61.7% | [7] 89.8% | [8] 79% | [9] 17% | [10] 104% | [11] 99.9% | [12] 112% | [13] 75.8% | [14] 70.1% | [15] 94.3% | [16] 70.3% | [17] 87.8% | [20] 94.3%

C[C@]12CCc3sc(NCCc4ccccc4)nc3C1=CC[C@@H]1[C@@H]2CC[C@]2(C)C(=O)CC[C@@H]12
inactive: [1] 22.5% | [2] 34.3% | [3] 85.5% | [4] 80.2% | [5] 60.1% | [6] 38.8% | [7] 66% | [8] 75.6% | [9] 70.2% | [10] 83.3% | [11] 92.1% | [12] 92.4% | [13] 68.5% | [14] 50.4% | [15] 91.3% | [16] 73.8% | [17] 73.5% | [20] 86.9%
active: [18] 1.45% | [19] 8.44%

CC1(C)CN1P(=O)(N1CC1(C)C)N1CC1(C)C (configuration not stated)
inactive: [1] 112% | [2] 120% | [3] 72.7% | [4] 105% | [5] 98.2% | [6] 99.1% | [7] 117% | [8] 98% | [9] 103% | [10] 99.5% | [11] 115% | [12] 124% | [13] 109% | [14] 85% | [15] 118% | [16] 112% | [17] 110% | [20] 102% | [18] 90% | [19] 106%

C=CC[Se]C(=O)c1ccccc1OC(C)=O
inactive: [1] 17.8% | [2] 14.4% | [9] 21.7% | [11] 37.2% | [15] 12.5%
active: [3] -65.1% | [4] -23.2% | [5] -44% | [6] -28.3% | [7] -35.7% | [8] -15.2% | [10] 4.12% | [12] -30.8% | [13] -18.4% | [14] -53.5% | [16] -26.6% | [17] -9.51% | [18] -45.7% | [19] 5.37%

CC1[C@H](C)OC(=O)CC(O)CC(O)CC(O)CCC(O)C(O)C[C@]2(O)CC(O)C(C(=O)O)C(CC(OC3O[C@H](C)[C@@H](O)[C@H](N)[C@@H]3O)/C=C/C=C/C=C/C=C/CC/C=C/C=C/[C@H](C)[C@H]1O)O2 (some centres not stated)
inactive: [1] 109% | [2] 107% | [3] 103% | [4] 109% | [5] 92.4% | [6] 98.7% | [7] 97.2% | [8] 109% | [9] 89.7% | [10] 110% | [11] 134% | [12] 104% | [13] 98.5% | [14] 93.2% | [15] 123% | [16] 90.8% | [17] 88.6% | [18] 110% | [19] 90.6%

ClCCN(CCCl)c1ccc(/C=N\N=C\c2ccc(N(CCCl)CCCl)cc2)cc1
active: [14] -16.2% | [17] 7.35%
inactive: [1] 37.3% | [2] 39.3% | [3] 72.1% | [4] 69.2% | [5] 47.4% | [6] 34.3% | [7] 49.7% | [8] 24.5% | [9] 10.7% | [10] 61.3% | [11] 36.7% | [12] 47.1% | [13] 36.3% | [15] 47.2% | [16] 40.1% | [20] 75% | [19] 25%

CN1CC(CNC(=O)OCc2ccccc2)CC2c3cccc4c3c(cn4C)CC21 (configuration not stated)
inactive: [3] 20.6% | [4] 57.8% | [5] 13.6% | [6] 40% | [11] 47.2% | [12] 71.8% | [13] 45% | [14] 32.5% | [15] 53.9% | [16] 39.7% | [17] 52.9% | [20] 57.6% | [19] 45.7%
active: [1] 8.29% | [2] 5.34% | [7] -97.8% | [8] 5.67% | [9] -37.4% | [10] -41.1%
